This note sets out measurements from PubChem BioAssay AID1347074 (Center for Chemical Genomics, University of Michigan, 2019).

The whole screen tested about 47,000 compounds, of which about 2,800 (6%) were called active. Only a selection was taken, and actives are over-represented in it overall. Values without a mark were called inactive. Rule as the data show it: active = z-score above about 3 (passing the limit was not always enough); inactive = the rest.

The target of the assay is Endoribonuclease Dicer (Homo sapiens) (UniProt Q9UPY3). The assay is described as follows: Dicer cleavage of pre-miR-21 blockers – biochemical, cat-ELCCA, chemiluminescence, primary screen (AID 1347074).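 Also: plate controls were vehicle for no effect and no enzyme for full effect; higher signal means more uncleaved substrate so more Dicer inhibition.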 Particulars: cat-ELCCA pre-miR-21 Dicer processing, at 25 µM, stronger effect = higher value.
Endoribonuclease Dicer (Homo sapiens), sequence (Q9UPY3 whole entry, looked up): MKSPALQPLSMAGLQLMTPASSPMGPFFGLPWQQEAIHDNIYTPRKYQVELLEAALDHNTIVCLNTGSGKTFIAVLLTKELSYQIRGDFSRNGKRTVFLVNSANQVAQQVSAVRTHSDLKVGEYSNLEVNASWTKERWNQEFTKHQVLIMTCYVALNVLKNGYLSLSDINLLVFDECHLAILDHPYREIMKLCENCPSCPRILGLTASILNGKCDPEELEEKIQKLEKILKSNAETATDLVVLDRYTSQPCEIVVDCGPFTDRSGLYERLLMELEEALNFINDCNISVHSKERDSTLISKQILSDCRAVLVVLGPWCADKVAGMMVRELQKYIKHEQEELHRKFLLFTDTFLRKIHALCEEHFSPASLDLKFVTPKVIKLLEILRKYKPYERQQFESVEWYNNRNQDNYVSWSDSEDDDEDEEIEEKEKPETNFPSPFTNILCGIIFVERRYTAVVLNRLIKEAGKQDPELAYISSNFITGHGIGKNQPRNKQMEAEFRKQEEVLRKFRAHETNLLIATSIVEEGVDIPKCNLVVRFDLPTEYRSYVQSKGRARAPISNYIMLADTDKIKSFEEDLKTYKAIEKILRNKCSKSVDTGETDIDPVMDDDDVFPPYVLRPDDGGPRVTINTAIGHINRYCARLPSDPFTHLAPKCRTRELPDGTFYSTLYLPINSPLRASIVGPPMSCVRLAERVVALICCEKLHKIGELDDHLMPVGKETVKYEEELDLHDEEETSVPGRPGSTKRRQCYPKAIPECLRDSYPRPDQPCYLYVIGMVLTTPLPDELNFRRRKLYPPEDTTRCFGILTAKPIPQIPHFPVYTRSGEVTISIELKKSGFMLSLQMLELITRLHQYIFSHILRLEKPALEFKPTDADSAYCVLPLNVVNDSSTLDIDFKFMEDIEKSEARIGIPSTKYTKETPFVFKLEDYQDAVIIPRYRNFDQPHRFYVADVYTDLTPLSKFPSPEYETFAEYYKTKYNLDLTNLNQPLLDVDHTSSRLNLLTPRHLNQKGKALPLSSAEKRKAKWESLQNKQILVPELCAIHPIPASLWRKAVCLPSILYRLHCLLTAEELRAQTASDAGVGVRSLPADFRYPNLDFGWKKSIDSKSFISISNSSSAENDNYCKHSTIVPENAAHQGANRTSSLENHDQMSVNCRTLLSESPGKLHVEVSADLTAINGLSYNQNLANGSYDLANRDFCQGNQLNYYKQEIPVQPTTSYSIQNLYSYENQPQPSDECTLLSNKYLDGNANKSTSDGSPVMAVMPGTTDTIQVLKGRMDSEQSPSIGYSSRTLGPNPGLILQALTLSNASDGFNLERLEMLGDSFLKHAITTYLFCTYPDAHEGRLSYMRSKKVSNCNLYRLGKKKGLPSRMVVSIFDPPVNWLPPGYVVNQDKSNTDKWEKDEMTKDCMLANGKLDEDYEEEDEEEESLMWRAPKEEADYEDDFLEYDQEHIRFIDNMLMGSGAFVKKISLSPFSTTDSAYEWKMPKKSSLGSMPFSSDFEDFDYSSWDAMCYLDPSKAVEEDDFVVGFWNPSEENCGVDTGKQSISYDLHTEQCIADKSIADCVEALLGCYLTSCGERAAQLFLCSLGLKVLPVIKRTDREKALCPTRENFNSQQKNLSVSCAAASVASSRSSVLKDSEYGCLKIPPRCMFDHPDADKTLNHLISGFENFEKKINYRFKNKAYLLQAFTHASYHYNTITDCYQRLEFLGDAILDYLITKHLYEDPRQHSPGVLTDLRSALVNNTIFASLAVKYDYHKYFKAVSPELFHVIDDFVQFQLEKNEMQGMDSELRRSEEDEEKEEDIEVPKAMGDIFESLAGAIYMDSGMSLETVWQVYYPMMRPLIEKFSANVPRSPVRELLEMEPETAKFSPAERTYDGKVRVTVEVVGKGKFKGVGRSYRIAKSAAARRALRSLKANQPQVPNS
For the molecule `COc1cccc(C2Nc3cccc4cccc(c34)N2)c1OC`, the z-score was 3.14 (active).
In the case of `CCCCN1C(=O)C2(/C(=C(/O)c3ccc(F)cc3)C(=O)C(=O)N2CCCOC)c2ccccc21` (centres undefined) it was 2.27; in that of `Cc1oc2ccc(NS(=O)(=O)c3ccc4c5c(cccc35)C(=O)N4)cc2c1C(=O)OC(C)C`, 2.44; in that of `O=C(Nc1cc(Cl)cc(Cl)c1)Nc1cnccc1C(F)(F)F`, 0.4.
In the case of `Cc1cc(O)cc(C)c1/C=C1\NC(=O)NC1=O` it was 0.4.
The same measure for `O=C(c1cccs1)N1CCN(Cc2ccc3c(c2)OCO3)CC1`: 0.63.
In the case of `CCOC(=O)C1=C(C)Nc2nnnn2C1c1ccc(O)cc1` (centres undefined), the z-score is -2.24.
The same measure for `CN(C(=O)CSc1nc(C2CCCCC2)c(C#N)c(=O)[nH]1)c1ccccc1`: -0.59.
In the case of `Cc1cc(C)c2c(N)c(C(=O)NNC(=S)Nc3ccccc3)sc2n1` it was 5.62 (active); in that of `CCOc1nc(-c2ccc(C)cc2)ccc1-c1noc(C)n1`, 0.71; in that of `CCCc1nnc(N2C(=O)c3oc4ccc(F)cc4c(=O)c3C2c2ccc(OC)cc2)s1` (centres undefined), 1.52.
The same measure for `Cc1ccc(-c2nc3ccccc3[nH]2)cc1N`: 0.04; for `COc1ccc(CCNC(=O)CCC(=O)O)cc1OC`: 1.57.
Regarding `Cc1ccc(Sc2nc3ccc(Cl)cc3s2)cc1`, the z-score is -1.81.
In the case of `O=c1c2cc(-c3ccccc3)sc2n(Cc2ccccc2Cl)c(=O)n1-c1ccccc1` it was 0.38.
The same measure for `Cn1c(Oc2ccccc2Br)nc2c1c(=O)n(Cc1ccccc1)c(=O)n2C`: 5.58 (active); for `CCn1c(CN2C(=O)CSc3ccccc32)n[nH]c1=S`: 0.75.
In the case of `Cc1nc(-c2ccc(S(=O)(=O)N3CCCN(c4ncc(C(F)(F)F)cc4Cl)CC3)s2)cs1` it was -1.58; in that of `COc1ccc(N2CCN(Cc3nc4c(c(=O)n(C)c(=O)n4C)n3CC(=O)C(C)(C)C)CC2)cc1`, -2.02.
On to `c1ccc(-c2cc(-c3ccccc3)[nH]n2)cc1`, for which the z-score was 0.74.
In the case of `COC(=O)C(Cc1c[nH]c2ccccc12)NC(=O)CN1CCCCC1` (centres undefined) it was 4.61 (active).
In the case of `Cc1cc(C(C)(C)C)ccc1NC(=O)COCC(=O)O` it was 1.34; in that of `Cc1ccc(-c2cc3nccc(-c4ccccc4O)n3n2)cc1`, 3.02 (active).
The same measure for `Cc1c(Br)c([N+](=O)[O-])nn1CC(=O)NCCCn1ccnc1`: -0.68; for `Cc1nc2ccccc2n1CCOc1ccc(Cl)cc1`: 0.74; for `Cc1ccc(C2Nc3cccc4cccc(c34)N2)cc1`: 3.06 (active).
For the molecule `COCCOC(=O)c1c(C)oc2ccc(NS(=O)(=O)c3ccc(Cl)cc3)cc12`, the z-score is -0.11.
The same measure for `O=C(O)CCc1nc2ccccc2[nH]c1=O`: -2.59; for `C/C(=N\OC(=O)Nc1ccc(Cl)cc1)c1cc(-c2ccccc2)no1`: -0.26; for `C=CCc1ccc(OCc2ccc(C(=O)OC)cc2)c(OC)c1`: 0.92.
With `CSc1n[nH]c(N)c1-c1ccccn1`, the z-score is 6.44 (active).
In the case of `N#C/C(=C\N1CCOCC1)S(=O)(=O)Cc1ccc(Cl)cc1` it was -1.52; in that of `Cc1ccc(O)c(C2=NN3C(C2)c2cc(Cl)ccc2OC3c2ccncc2)c1` (centres undefined), -0.01; in that of `Cc1cc(-c2ccccc2)n2nc(-c3ccccc3)cc2n1`, 0.87.
The same measure for `CCOC(=O)C1=C(C)NC2=C(C(=O)c3ccccc32)C1c1cc(Br)c(OC)c(OC)c1` (centres undefined): 1.14.
On to `Cc1ccc2oc(-c3cccc(N4C(=O)c5cccnc5C4=O)c3)nc2c1`, for which the z-score is -1.
In the case of `O=C(Nc1nc2ccsc2c(=O)s1)c1ccccc1` it was -0.44; in that of `Cc1onc(-c2ccccc2Cl)c1C(=O)OCC(=O)c1ccccc1`, 4.29 (active); in that of `CC1(C)Cc2c(sc3ncn4nc(-c5ccco5)nc4c23)C(C)(C)N1`, 0.09.
The same measure for `CCOc1ccc(S(=O)(=O)Nc2ccncc2)c(C)c1C`: 0.59.
For the molecule `O=C(CSc1nc2ccccc2nc1N1CCCC1)N1CCN(c2ccccc2)CC1`, the z-score is 1.57.
The same measure for `Brc1ccccc1C1Nc2cccc3cccc(c23)N1`: 5.91 (active); for `COC(=O)c1c(NC(=O)COc2ccccc2)sc2c1CCCC2`: 0.4; for `NC(=O)c1c(NC(=O)c2sc3cc(Cl)ccc3c2Cl)sc2c1CCC2`: 0.57.
In the case of `O=C(O)CC1S/C(=N\N=C\c2ccco2)NC1=O` (centres undefined) it was -0.87.
The same measure for `CSc1sc(C(=O)c2ccc(Cl)cc2)c2c1C(=O)CCC2`: -1.08.
In the case of `CC1(C)SC2C(NC(=O)COc3ccccc3)C(=O)N2C1C(=O)O` (centres undefined), the z-score was 1.11.
In the case of `COc1cc(OC)cc(-c2nc3n(n2)C(c2ccc(OC)c(OC)c2)C2=C(CC(C)(C)CC2=O)N3)c1` (centres undefined) it was 0.99.
The same measure for `CCCCC1(C2CC(=O)N(c3ccccc3)C2=O)C(=O)N(c2ccccc2)N(c2ccccc2)C1=O` (centres undefined): 1.04; for `CC(=O)Nc1cc(Sc2ccc(C)cc2)c(F)cc1[N+](=O)[O-]`: -0.55; for `COc1cc(O)ccc1C1Nc2c(C)cc(C)cc2-c2cc(C)nn21` (centres undefined): 2.86.
In the case of `CN(C)c1ccc(C2Nc3ccccc3NC3=C2C(=O)CC(c2ccc(Cl)cc2)C3)cc1` (centres undefined) it was 1.16; in that of `COc1ccc(-c2cn3ccc(C)cc3n2)cc1F`, 3.54 (active); in that of `CC1=C(C(=O)OCC2CCCO2)C(c2cccs2)C2=C(CC(c3cccs3)CC2=O)N1` (centres undefined), 1.27.
Take `CCOc1ccc(/C(O)=C2\C(=O)C(=O)N(c3nccs3)C2c2ccc(F)cc2)cc1` (centres undefined): the z-score was 0.2.
In the case of `COc1ccc(C2CC(=O)C3=C(C2)Nc2ccccc2NC3c2cc(F)ccc2F)cc1` (centres undefined) it was 3.99 (active); in that of `COC(=O)c1sc(C(F)(F)F)c(-c2ccccc2)c1S(=O)(=O)N(C)C`, 0.21.
Take `COC(NC(=O)c1ccccc1)(C(F)(F)F)C(F)(F)F`: the z-score was -0.72.
The same measure for `Cc1[nH]nc2oc(=O)c([N+](=O)[O-])c(C)c12`: -1.74; for `Cc1sc2nc(-c3ccccc3F)oc(=O)c2c1C`: 3.11 (active); for `CCOC(=O)c1sc2ccccc2c1N`: 0.22.
The same measure for `CC(=O)N1CCc2cc(NC(=S)Nc3ccccc3Cl)ccc21`: 0.03; for `Cc1oc(C(C)(C)C)cc1C(=O)Nc1ccc(SCc2cccc(Cl)c2F)cc1`: -1.58; for `Cn1c2c(c(=O)n(C)c1=O)C(c1ccc(F)cc1)C1=C(N2)c2ccccc2C1=O` (centres undefined): 1.52.
